Bioassay records as filed in PubChem BioAssay.
HP1b binding inh: HP1-beta chromodomain-methylated histone interaction inhibition. Potency, µM (doses to about 114 µM), without a hit: at the top dose activity change, negative = inhibition, hits mostly inhibitors. AlphaScreen HP1-beta / biotin-H3K9me3 peptide binding. actives 0.56% (n = 390,000). P83916; note: nearly all actives have a fitted effect of over 70% in size
Target sequence (P83916 whole entry, looked up): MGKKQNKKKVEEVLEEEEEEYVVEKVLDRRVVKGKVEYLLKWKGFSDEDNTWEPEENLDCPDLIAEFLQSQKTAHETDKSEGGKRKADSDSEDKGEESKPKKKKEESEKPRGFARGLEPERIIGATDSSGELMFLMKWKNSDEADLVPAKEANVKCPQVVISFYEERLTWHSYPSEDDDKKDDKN
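Compound inhibition of the preformed complex between 50 nM HP1-beta and 50 nM biotinylated H3K9me3 peptide was read by AlphaScreen. Buffer was PBS pH 7.4 with 0.01% Tween-20. Incubations ran 30 min at room temperature, with 10 ug/mL donor/acceptor beads.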
G9a block: G9a (human) methyltransferase inhibition | Q96KQ7 | G9a H3K9 monomethylation, AlphaScreen, 2 h | Potency, µM (top dose mostly 102 µM), without a hit: at the top dose activity, negative = inhibition, actives largely listed as inhibitors | actives 8.8% (n = 350,000); note: % is set by controls: 0 for no effect and ±100 for the full control effect; nearly all actives have a fitted effect of over 75% in size
Target sequence (Q96KQ7 913-1193 limits assumed): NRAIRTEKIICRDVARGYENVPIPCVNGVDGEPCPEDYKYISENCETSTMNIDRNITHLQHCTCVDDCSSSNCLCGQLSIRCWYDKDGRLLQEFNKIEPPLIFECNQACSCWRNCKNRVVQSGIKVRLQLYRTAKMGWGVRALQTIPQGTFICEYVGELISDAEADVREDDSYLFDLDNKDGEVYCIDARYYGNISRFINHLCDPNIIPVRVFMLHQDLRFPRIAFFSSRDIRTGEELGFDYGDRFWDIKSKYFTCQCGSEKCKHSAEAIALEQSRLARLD
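Quantitative HTS format: methyltransferase activity on a biotin-tagged H3K9 peptide is measured by AlphaScreen, using a rabbit anti-monomethyl-H3K9 antibody with streptavidin donor and anti-IgG acceptor beads. Final levels are 20 nM enzyme, 500 nM peptide, 20 uM SAM; 2 h RT.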
BAZ2B inh: BAZ2B (human) inhibition | AlphaScreen BAZ2B-H3K14Ac peptide displacement | Potency, µM (top dose mostly 114 µM), without a hit: at the highest dose activity change, negative = inhibition, actives largely listed as inhibitors | actives 4.4% (n = 360,000); note: % is set by controls: 0 for no effect and ±100 for the full control effect; nearly all actives have a fitted effect of over 60% in size
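Compounds, titrated to a top concentration of 110 uM, were incubated 30 min at room temperature with preformed BAZ2B/acetyl-K14 H3 peptide complex (50 nM each). Proximity signal was measured by AlphaScreen after 20 min with beads.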
Sfp PPTase inh: blocks B. subtilis Sfp PPTase activity; actives 3.5% (n = 310,000); Biochemical Sfp PPTase activity, qHTS; Potency, µM, for the others: largest response in the series, negative = inhibition, hits mostly inhibitors; AID 1490; Q9F4F7;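 note: the enzyme is Sfp with the accession as filed and its product quenches rhodamine fluorescence; 0% = enzyme reaction without inhibitor and -100% = no enzyme wells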
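Reaction rates are the 30-min fluorescence difference (ex 525, em 598 nm) in wells containing 15 nM Sfp, 5 uM rhodamine-CoA and 12.5 uM BHQ-2-YbbR at pH 7.6 with 10 mM MgCl2.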
PLK1 PBD inh: inhibitors of human PLK1 polo-box domain binding; P53350; Plk1 PBD binding of FITC phosphopeptide, fluorescence polarization; Potency, µM, for the others: max response, negative = inhibition, most hits filed as inhibitors; actives 2.8% (n = 360,000); AID 720504; note: series mostly up to about 57 µM; % is set by controls: 0 for no effect and ±100 for the full control effect; nearly all actives have a fitted effect of over 65% in size
JMJD2A Tudor: inhibitors of human JMJD2A Tudor domain; AlphaScreen JMJD2A-Tudor / H3K4me3 peptide binding; Potency, µM (doses to about 114 µM), without a hit: at the highest dose activity change, negative = inhibition, most hits filed as inhibitors; actives 4.4% (n = 390,000); note: % is set by controls: 0 for no effect and ±100 for the full control effect; nearly all actives have a fitted effect of over 50% in size
* marks the source's active call; other numbers are inactive results; ? = inconclusive; . = no result given; [ ] = dose if it differs, or a comment. In the library only some 12% were active in any assay of this set; here they are far more common. Calls come from the whole dose curve; as a rule, active = well fitted curve in the direction sought with a large enough effect; inconclusive = small, poorly fitted or top-dose-only effect, or another doubt; inactive = no such curve, though single readings can be large; an effect the other way counts as inactive or inconclusive. Potency is the fitted concentration of half-maximal effect.

SMILES	HP1b binding inh	G9a block	BAZ2B inh	Sfp PPTase inh	PLK1 PBD inh	JMJD2A Tudor
CCN(CC)c1ccc(CNc2ccc3c(c2)ncn3CC)cc1	35µM*	22µM*	16µM*	-19%	-1%	20µM*
COc1ccc(N2CCN(CC(O)COc3ccccc3[N+](=O)[O-])CC2)cc1 (stereo not given)	?	?	?	12%	4%	28µM*
CCCCNc1nc(C)c(C(C)=O)cc1C#N	0%	1%	-25%	13%	-10%	-6%
O=S(=O)(c1ccccc1)c1nc(-c2ccc(F)cc2)oc1N1CCCCCC1	-12%	13µM*	?	.	.	-22%
Cc1cc(C(F)(F)F)nn1Cc1n[nH]c(=S)n1-c1ccc(F)cc1	21%	10µM*	-32%	-21%	-20%	-29%[57.1 µM]
CCN(CC)S(=O)(=O)c1cc(NC(=O)COC(=O)c2sc3ccccc3c2Cl)ccc1C	31%	?	-2%	30%	-3%	-11%
COCc1cc(CN2CCN(C)CC2)c(O)c2ncccc12	21%	-126%	1.1µM*	17%	0%	7.9µM*
COc1cc(C(=O)N2CCN(S(=O)(=O)c3cccs3)CC2)cc(OC)c1C	32%	4.5µM*	50µM*	-54%	-2%	79µM*
CSc1nn2c(C(F)(F)F)cc(C(F)(F)F)nc2c1C(=O)O	22%	.	4%	4%	2%	-1%
COc1cc2c(cc1OC)[C@H](C)N(CC1C(=O)O[C@@H]3C[C@@]4(C)CCC[C@H](C)[C@@]45OC5[C@H]13)CC2 (stereo not given in full)	.	.	.	3%	.	.
Cc1cccc(-c2nc(C#N)c(N3CCCCCC3)o2)c1	?	?	13µM*	-14%	-8%	?
CCOC(=O)C1(CCCc2ccccc2)CCN(Cc2ccn[nH]2)CC1	5%	50µM*	-18%	6%	-9%	-20%
O=C(NCCC(=O)N1CCN(S(=O)(=O)c2ccc(F)cc2)CC1)Nc1ccccc1	15%	-10%[12.7 µM]	8%	.	-12%	-2%
CCN(C(=O)c1cn(CC)c(=O)c2cc(OC)c(OC)cc12)c1ccccc1F	8%	5%[59 µM]	2%	.	.	-2%
Cc1ccc(CN(C)C(=O)c2ccc(S(=O)(=O)N(C)c3ccccc3)cc2)o1	-16%	8%[0.501 µM]	-37%	.	-6%	?
CCC1CCc2nc3sc(C(=O)Nc4ccc(F)cc4F)c(N)c3cc2C1 (stereo not given)	41%	2%[59 µM]	-2%	.	.	-5%
CN(C)c1ccc(C(CNC(=O)c2ccccc2F)c2c[nH]c3ccccc23)cc1 (stereo not given)	14%	?	?	6%	-23%	?
O=C(CCC(=O)OCc1ccc(Br)cc1)Nc1ccccc1	16%	12%[59 µM]	8%	1%	27µM*	50µM*
CCOc1ccccc1NC(=O)CSc1ncc2c(n1)-c1ccccc1N(CC)S2(=O)=O	28%	-2%[59 µM]	0%	.	.	-2%
CCOc1nc(Nc2ccc(OC)cc2)nc(OCC)n1	-73%	15%[59 µM]	1%	10%	-8%	79µM*
O=C(O)CC(NCc1ccco1)C(=O)Nc1cccc(O)c1 (stereo not given)	-3%	50µM*	-37%	?	-2%	3.2µM*
O=C1c2cccc3c([N+](=O)[O-])ccc(c23)C(=O)N1c1ccccn1	-30%	71µM*	?	9%	?	1%[11.4 µM]
COc1cc([N+](=O)[O-])cc(/C=N\NC(=O)C2COc3ccccc3O2)c1O (stereo not given)	23%	?	40µM*	23%	-3%	56µM*
COc1ccc(-c2nc3ccc(NC(C)=O)cc3c(=O)n2Cc2cccc(Cl)c2)cc1COc1ccc(NC(C)=O)cc1	-5%	.	.	.	.	79µM*
C#CCOCCOCCOCCNc1nc(N2CCOCC2)nc(N2CCN(C(=O)[C@H]([C@@H](C)CC)n3cc([C@@H](N)Cc4ccc(O)cc4)nn3)CC2)n1	30%	?	-20%	11%	-13%	-24%
SMILES	HP1b binding inh	G9a block	BAZ2B inh	Sfp PPTase inh	PLK1 PBD inh	JMJD2A Tudor
Cc1ccccc1Cn1c(=O)n(CCC(=O)NCc2ccco2)c(=O)c2sccc21	29%	-4%[59 µM]	-10%	.	.	0%
CCCCc1cc2c(cn1)=C(OC(=O)c1cccs1)C(C)(OC(=O)CC)C(=O)C=2 (stereo not given)	.	.	.	-2%	.	.
CC(=O)c1cccc(NC(=O)c2oc(=O)c3ccccc3c2-c2ccccc2)c1	28%	-1%[59 µM]	-16%	.	.	-27%
CN(C)CCN(C(=O)c1ccc(S(=O)(=O)N(C)C)cc1)c1nc2cc3c(cc2s1)OCCO3	10%	56µM*	.	-6%	?	-15%
CCOC(=O)C1=NN(C(C)=O)C2(CC(=O)N(c3cccc(C)c3)C2=O)C1 (stereo not given)	-5%	24%	4%	11%	27µM*	-15%
O=C(NCCc1ccccc1)C1CC(=O)N(CCc2ccccc2)C1 (stereo not given)	12%	4%[59 µM]	-25%	12%	-28%	-21%
CCNC(=O)C1CCCN(C(=O)C(c2ccccc2)c2ccccc2)CC1 (stereo not given)	.	.	.	.	-9%	.
CCOc1cc(C2C(C#N)=C(N)Oc3cc(N)ccc32)ccc1O (stereo not given)	7%	.	-6%	-20%	4%	-18%
O=C(CCN1CCOCC1)c1ccc(Cl)cc1	0%	11µM*	-21%	-13%	21µM*	?
C=C1CC(Cn2cc(Br)c(=O)[nH]c2=O)(c2ccc(-c3ccccc3)cc2)OC1=O (stereo not given)	18%	.	.	.	24µM*	-22%
CSc1ccc(/C=C(/NC(=O)c2ccccc2)C(=O)NCCCn2ccnc2)cc1	17%	-4%	?	9%	0%	-21%
COc1ccc(C2=NN(C(=O)COc3ncnc4ccccc34)C(c3ccco3)C2)cc1 (stereo not given)	18%	?	-26%	-17%	-5%	-21%
CC(c1n[nH]c(=S)n1-c1ccc(F)cc1)N1CCCCC1 (stereo not given)	3%	35µM*	-3%	-2%	-16%	?
CCCN1C(=O)c2ccccc2NC1c1ccc(OC)c(COc2ccc([N+](=O)[O-])c(C)c2)c1 (stereo not given)	-20%[57 µM]	.	.	.	.	?
NC(=O)c1sc2nc3c(c(-c4ccco4)c2c1N)CCC3	0%	?	?	10µM*	?	79µM*
Cn1ncc2c(=S)[nH]c(=S)[nH]c21	.	.	.	.	27µM*	.
Cc1occc1C(=O)Nc1ccccc1NC(=O)c1ccoc1C	-7%	.	.	.	-26%	89µM*
Cc1ccccc1CN1CCN(C/C=C/c2ccccc2)CC1	?	?	-31%	?	-4%	3.2µM*
O=C(Cc1ccc(Br)cc1)N1CCOCC1	23%	79µM*	-8%	20%	-13%	-9%
O=C(Nc1cnn(Cc2ccc(Cl)cc2Cl)c1)c1noc2c1CCc1ccccc1-2	3%	-41%[59 µM]	-12%	.	.	-20%
S=C(NCC1CCCO1)Nc1ccc(Cl)c(Cl)c1 (stereo not given)	40%	-7%	-18%	9%	12µM*	?
COc1ccccc1NS(=O)(=O)c1cc(N=N/C(C(=O)Nc2ccc(Cl)cc2)=C(/C)O)ccc1C	7%	.	.	.	7%	-29%
CN(C)c1ccc(C(=S)N2CCCCCC2)cc1	-26%	8.9µM*	?	45µM*	?	?
O=C(CNC(=O)c1nc[nH]c1C(=O)NCc1ccccc1)OCc1ccccc1	43%	13%	-3%	12%	-10%	-28%
